This passage reports inhibition results from ChEMBL document CHEMBL1961873, “Compounds: GSK PKIS; Assays: Nanosyn kinase panel” (2012).

A word on the inhibition: it is the relative decrease from the control value, in per cent.

Structures are written as SMILES.

The target in experiment [1] is T1, Serine/threonine-protein kinase Nek9 (Homo sapiens) (UniProt Q8TD19).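 Also: each value is a mean percent inhibition of NEK9.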
T1 sequence (whole entry): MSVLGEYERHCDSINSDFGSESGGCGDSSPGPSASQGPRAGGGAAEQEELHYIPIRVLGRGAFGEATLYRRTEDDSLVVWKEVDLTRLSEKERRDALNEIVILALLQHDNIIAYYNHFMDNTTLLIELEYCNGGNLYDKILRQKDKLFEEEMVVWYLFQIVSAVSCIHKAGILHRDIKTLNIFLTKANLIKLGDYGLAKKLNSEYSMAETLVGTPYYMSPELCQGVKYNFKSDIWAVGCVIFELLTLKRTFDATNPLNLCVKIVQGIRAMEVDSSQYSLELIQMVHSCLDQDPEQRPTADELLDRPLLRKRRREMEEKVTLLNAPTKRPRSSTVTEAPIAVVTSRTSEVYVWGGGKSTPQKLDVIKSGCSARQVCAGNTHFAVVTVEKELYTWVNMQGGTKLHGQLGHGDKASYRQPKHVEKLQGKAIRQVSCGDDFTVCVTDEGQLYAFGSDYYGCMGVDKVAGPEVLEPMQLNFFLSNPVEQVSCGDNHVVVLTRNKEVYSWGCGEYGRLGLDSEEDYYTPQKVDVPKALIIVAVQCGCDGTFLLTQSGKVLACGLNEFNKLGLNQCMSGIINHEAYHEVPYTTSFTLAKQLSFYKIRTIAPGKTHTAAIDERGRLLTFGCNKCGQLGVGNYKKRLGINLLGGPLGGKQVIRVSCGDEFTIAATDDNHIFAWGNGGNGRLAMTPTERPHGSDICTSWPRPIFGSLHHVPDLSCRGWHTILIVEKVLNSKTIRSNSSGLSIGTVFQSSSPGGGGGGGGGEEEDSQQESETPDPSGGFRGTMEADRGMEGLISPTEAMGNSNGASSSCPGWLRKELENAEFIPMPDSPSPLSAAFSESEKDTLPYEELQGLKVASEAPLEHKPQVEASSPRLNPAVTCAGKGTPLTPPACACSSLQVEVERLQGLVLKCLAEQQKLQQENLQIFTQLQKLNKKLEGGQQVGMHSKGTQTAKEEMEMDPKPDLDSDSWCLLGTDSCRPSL
As to conditions: at 1 µM.

The target in experiment [2] is Serine/threonine-protein kinase PLK1 (Homo sapiens) (UniProt P53350). To be noted: at 0.1 µM.
The target is the same in experiment [3]. As to conditions: at 1 µM.
In experiment [4] the target is T2, Dual specificity protein kinase TTK (Homo sapiens) (UniProt P33981).
T2 sequence (whole entry): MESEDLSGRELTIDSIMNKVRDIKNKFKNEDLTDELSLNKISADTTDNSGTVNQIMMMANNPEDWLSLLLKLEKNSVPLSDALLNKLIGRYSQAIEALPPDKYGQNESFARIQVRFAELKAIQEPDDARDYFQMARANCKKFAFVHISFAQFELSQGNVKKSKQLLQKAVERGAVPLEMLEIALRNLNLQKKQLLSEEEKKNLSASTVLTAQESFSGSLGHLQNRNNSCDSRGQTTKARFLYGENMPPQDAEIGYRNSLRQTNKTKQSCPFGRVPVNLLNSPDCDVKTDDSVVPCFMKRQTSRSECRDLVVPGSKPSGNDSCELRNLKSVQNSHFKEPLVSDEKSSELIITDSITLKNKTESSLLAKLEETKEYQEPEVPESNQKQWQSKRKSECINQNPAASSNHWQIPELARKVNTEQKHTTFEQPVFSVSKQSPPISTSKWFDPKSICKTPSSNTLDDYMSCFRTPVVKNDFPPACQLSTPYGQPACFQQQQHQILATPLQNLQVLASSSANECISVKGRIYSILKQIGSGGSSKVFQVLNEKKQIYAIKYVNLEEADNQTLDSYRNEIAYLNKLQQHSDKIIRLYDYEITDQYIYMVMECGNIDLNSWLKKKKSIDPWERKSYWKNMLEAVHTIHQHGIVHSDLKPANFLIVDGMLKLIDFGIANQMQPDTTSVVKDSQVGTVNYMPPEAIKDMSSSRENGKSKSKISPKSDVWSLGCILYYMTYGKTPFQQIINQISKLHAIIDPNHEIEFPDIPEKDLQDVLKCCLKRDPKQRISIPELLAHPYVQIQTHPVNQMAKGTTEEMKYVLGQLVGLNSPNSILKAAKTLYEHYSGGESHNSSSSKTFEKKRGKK
As to conditions: at 0.1 µM.

Experiment [5] concerns T3, Receptor-type tyrosine-protein kinase FLT3 (Homo sapiens), P36888 [D835Y].
T3 sequence (whole entry): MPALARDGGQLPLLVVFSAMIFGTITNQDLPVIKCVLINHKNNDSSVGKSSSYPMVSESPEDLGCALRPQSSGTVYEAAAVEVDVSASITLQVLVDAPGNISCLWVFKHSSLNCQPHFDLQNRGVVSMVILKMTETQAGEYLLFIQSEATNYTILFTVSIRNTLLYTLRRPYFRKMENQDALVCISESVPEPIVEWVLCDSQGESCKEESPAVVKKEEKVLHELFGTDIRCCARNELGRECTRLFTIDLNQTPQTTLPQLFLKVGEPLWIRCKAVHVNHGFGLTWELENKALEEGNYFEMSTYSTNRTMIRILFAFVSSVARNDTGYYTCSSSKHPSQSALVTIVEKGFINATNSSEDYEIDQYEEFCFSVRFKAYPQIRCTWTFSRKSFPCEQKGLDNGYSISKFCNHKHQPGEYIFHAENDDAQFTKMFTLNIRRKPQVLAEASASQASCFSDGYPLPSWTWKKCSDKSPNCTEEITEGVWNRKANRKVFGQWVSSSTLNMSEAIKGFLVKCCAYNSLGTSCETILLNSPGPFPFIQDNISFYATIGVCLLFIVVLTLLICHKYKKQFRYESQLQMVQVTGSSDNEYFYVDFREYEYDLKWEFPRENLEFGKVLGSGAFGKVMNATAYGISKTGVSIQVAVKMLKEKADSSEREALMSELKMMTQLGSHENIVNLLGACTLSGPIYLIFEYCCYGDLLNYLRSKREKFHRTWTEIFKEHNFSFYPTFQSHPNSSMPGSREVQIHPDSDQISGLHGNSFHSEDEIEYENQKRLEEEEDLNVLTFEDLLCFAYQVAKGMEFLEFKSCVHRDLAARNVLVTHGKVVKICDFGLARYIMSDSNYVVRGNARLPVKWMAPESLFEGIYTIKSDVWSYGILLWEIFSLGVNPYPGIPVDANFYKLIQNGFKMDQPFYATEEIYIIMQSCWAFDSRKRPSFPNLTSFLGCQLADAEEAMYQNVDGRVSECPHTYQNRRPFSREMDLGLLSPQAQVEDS
To be noted: at 1 µM.

Experiment [6] concerns the target Vascular endothelial growth factor receptor 3 (Homo sapiens) (UniProt P35916). As to conditions: at 0.1 µM.
Experiment [7] has the same target. To be noted: at 1 µM.
Experiment [8] has as its target Macrophage colony-stimulating factor 1 receptor (Homo sapiens) (UniProt P07333). As to conditions: at 0.1 µM.
Experiment [9] has the same target. To be noted: at 1 µM.
Experiment [10] has as its target Tyrosine-protein kinase Fyn (Homo sapiens) (UniProt P06241). To be noted: at 0.1 µM.
Experiment [11] shares this target. To be noted: at 1 µM.
The target in experiment [12] is Tyrosine-protein kinase HCK (Homo sapiens) (UniProt P08631). As to conditions: at 0.1 µM.
Sequence of Tyrosine-protein kinase HCK (Homo sapiens) (P08631 2-526 limits assumed): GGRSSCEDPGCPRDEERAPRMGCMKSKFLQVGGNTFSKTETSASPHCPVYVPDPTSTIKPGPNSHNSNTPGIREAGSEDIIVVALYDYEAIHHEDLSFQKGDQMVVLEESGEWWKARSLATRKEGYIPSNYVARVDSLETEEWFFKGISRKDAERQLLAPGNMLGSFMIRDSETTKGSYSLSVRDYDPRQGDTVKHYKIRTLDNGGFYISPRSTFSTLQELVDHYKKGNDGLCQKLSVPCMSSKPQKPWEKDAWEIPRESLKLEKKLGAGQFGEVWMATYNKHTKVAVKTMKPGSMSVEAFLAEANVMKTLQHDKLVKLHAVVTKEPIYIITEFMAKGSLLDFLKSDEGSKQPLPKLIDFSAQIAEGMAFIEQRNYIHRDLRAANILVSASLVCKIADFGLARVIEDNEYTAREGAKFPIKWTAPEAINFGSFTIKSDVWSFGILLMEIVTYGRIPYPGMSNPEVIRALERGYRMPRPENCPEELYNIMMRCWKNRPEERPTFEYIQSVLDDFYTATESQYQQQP
For experiment [13] the target is unchanged. To be noted: at 1 µM.
Experiment [14] deals with Insulin-like growth factor 1 receptor (Homo sapiens) (UniProt P08069). As to conditions: at 0.1 µM.
Experiment [15] shares this target. As to conditions: at 1 µM.
Experiment [16] has as its target Insulin receptor (Homo sapiens) (UniProt P06213). To be noted: at 0.1 µM.
Experiment [17] has the same target. As to conditions: at 1 µM.
Experiment [18] concerns the target Insulin receptor-related protein (Homo sapiens) (UniProt P14616). As to conditions: at 0.1 µM.
The target is the same in experiment [19]. To be noted: at 1 µM.
Experiment [20] concerns the target T4, Tyrosine-protein kinase ITK/TSK (Homo sapiens) (UniProt Q08881).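 Also: mean percent inhibition of ITK from the GSK PKIS screen.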
T4 sequence (whole entry): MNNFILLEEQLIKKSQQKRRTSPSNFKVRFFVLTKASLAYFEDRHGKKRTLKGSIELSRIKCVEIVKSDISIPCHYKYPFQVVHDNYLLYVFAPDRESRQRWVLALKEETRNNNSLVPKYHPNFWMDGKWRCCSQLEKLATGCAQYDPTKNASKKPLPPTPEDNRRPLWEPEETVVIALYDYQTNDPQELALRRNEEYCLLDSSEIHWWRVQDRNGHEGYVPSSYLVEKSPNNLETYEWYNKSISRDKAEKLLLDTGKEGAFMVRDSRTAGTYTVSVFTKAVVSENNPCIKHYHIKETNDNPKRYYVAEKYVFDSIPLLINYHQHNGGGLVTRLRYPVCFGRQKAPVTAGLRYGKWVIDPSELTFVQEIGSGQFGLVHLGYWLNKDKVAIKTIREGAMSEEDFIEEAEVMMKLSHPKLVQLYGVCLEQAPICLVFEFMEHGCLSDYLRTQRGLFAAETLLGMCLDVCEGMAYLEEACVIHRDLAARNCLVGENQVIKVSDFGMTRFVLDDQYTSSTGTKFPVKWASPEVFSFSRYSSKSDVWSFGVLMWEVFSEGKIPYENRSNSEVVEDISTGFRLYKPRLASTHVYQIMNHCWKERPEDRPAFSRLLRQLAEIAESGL
As to conditions: at 0.1 µM.

Sequence of Insulin receptor-related protein (Homo sapiens) (P14616 27-742 limits assumed): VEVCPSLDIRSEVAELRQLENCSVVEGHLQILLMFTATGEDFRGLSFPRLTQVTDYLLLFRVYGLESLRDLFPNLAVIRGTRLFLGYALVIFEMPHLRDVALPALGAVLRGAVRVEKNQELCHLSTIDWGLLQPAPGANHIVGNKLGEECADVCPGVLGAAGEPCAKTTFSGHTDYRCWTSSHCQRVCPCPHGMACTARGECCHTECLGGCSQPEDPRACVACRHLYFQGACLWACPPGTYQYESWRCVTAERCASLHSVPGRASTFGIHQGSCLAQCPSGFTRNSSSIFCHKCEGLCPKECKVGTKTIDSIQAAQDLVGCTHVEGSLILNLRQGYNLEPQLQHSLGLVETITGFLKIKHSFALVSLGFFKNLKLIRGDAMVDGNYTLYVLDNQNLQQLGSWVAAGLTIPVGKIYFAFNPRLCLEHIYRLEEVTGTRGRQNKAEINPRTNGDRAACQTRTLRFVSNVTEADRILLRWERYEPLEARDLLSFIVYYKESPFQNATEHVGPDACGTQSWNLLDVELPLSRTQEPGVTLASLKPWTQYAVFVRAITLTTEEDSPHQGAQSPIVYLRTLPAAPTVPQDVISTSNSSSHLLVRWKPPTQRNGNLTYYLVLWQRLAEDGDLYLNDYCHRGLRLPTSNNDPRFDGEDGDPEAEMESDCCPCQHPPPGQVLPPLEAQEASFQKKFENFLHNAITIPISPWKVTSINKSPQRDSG
Sequence of Insulin receptor-related protein (Homo sapiens) (P14616 747-1297 limits assumed): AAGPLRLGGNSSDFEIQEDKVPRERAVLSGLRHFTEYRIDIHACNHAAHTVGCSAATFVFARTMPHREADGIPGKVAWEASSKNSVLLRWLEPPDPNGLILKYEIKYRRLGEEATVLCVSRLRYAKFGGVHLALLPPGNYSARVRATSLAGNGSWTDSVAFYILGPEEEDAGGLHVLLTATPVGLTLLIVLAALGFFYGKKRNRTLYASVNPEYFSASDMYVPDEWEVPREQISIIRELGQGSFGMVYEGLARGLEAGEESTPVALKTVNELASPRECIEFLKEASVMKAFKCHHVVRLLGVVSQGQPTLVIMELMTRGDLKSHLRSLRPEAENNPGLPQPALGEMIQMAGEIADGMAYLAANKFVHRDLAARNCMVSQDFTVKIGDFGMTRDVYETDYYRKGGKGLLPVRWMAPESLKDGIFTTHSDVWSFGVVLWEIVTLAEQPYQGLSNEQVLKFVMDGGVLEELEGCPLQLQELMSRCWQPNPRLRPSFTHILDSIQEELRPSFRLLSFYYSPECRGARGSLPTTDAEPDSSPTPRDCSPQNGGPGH
Sequence of Insulin receptor (Homo sapiens) (P06213 28-758 limits assumed): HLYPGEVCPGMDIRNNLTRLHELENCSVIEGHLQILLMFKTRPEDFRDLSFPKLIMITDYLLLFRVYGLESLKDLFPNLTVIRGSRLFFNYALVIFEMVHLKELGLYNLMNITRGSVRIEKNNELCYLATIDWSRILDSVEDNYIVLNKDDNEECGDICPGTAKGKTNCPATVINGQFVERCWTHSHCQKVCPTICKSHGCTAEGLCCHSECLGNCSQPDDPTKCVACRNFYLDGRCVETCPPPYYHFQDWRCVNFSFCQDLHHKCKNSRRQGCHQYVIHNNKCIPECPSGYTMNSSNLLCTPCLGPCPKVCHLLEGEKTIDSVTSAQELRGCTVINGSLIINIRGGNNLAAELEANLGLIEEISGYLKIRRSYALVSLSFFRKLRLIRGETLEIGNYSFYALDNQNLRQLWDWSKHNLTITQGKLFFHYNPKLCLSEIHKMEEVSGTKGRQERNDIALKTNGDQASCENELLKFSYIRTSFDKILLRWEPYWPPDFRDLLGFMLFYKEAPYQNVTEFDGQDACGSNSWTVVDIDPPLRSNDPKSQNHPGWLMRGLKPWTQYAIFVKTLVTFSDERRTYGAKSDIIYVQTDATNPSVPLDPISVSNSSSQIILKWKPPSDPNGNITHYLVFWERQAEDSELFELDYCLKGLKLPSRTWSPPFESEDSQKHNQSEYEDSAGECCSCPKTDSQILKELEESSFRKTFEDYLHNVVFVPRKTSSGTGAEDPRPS
Sequence of Insulin receptor (Homo sapiens) (P06213 763-1382 limits assumed): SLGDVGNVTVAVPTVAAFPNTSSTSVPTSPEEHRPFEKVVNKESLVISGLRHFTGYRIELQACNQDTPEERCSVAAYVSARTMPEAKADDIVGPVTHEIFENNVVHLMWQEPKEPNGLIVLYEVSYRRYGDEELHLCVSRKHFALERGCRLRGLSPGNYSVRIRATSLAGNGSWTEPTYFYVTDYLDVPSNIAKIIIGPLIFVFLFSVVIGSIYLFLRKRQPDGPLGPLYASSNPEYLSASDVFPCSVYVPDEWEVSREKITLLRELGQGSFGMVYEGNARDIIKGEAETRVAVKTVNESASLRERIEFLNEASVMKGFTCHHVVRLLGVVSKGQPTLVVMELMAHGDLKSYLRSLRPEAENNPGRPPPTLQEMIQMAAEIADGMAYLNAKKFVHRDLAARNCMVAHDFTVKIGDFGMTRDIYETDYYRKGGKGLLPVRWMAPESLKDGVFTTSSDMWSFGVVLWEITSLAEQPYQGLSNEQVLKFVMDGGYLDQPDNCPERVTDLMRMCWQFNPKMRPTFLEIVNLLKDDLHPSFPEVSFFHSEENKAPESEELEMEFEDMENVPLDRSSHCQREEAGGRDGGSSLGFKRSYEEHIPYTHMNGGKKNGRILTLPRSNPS
Sequence of Vascular endothelial growth factor receptor 3 (Homo sapiens) (P35916 whole entry): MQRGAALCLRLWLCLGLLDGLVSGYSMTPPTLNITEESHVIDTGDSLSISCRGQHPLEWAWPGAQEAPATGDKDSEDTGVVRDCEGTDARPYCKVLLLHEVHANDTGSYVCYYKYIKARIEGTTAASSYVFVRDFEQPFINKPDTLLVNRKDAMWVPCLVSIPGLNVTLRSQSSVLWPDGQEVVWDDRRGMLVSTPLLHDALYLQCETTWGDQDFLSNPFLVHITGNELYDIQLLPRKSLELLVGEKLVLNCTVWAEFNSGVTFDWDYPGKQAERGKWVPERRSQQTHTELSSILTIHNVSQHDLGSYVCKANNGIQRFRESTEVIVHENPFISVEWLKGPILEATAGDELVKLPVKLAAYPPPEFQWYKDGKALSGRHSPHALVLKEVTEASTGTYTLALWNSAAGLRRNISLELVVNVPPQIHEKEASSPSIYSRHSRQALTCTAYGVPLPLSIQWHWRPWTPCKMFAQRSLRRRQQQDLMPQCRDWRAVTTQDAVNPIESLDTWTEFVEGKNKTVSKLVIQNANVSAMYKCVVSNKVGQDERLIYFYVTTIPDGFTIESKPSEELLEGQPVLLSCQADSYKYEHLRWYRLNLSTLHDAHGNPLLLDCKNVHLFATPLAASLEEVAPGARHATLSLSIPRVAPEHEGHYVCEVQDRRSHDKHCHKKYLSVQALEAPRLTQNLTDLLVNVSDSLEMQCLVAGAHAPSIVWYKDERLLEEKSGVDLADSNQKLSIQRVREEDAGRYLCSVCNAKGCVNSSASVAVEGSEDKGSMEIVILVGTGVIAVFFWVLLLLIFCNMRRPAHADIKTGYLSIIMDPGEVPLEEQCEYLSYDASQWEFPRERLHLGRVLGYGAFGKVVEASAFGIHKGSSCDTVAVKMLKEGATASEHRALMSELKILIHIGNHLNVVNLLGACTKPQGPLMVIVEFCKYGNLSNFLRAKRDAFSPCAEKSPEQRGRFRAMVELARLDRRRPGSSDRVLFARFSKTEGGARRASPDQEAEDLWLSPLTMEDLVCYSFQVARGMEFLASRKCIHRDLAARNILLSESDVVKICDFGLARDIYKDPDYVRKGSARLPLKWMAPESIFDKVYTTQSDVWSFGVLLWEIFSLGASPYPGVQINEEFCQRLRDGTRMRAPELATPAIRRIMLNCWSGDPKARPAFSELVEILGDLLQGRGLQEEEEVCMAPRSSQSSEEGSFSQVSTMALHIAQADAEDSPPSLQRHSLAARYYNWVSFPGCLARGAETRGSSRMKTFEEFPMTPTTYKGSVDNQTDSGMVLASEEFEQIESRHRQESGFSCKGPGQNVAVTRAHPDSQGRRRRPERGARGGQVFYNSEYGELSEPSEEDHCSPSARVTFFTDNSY
Sequence of Tyrosine-protein kinase Fyn (Homo sapiens) (P06241 2-537 limits assumed): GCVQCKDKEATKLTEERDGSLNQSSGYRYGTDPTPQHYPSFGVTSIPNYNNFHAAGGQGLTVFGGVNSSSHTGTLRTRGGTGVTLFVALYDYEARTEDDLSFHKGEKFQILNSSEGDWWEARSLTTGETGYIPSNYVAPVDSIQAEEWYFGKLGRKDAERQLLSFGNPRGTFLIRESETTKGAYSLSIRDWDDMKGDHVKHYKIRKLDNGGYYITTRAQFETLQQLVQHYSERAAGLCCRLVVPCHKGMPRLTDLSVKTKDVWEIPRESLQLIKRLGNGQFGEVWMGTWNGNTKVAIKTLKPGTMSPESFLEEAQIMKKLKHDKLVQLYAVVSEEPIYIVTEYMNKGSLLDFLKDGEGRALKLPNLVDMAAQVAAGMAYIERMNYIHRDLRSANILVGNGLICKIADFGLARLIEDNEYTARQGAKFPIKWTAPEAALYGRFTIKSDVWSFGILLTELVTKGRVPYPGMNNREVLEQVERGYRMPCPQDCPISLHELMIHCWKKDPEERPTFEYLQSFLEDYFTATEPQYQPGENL

As for `Nc1nccc(-c2c(-c3ccc(F)cc3)ncn2C2CCC(O)CC2)n1` (stereo not given), the inhibition was -1.68% in [1]; -2.32% in experiment [2]; -1.2% in experiment [3]; -4.27% in experiment [4]; 0.98% in experiment [5]; 1.39% in [6]. The inhibition in [7] is -0.22%; in [8], 2.19%; in [9], 14.7%; in experiment [10], 1.57%; in experiment [11] it was 6.58%; in experiment [12] it was 1.96%. Also, the inhibition in experiment [13] is 12.7%; in experiment [14], -1.46%; in experiment [15], -1.17%; in experiment [16] it was 0.89%; in [17] it was -0.36%; in [18], -0.97%. Also, the results for the inhibition in experiment [19] and in experiment [20] were -2.71% and -0.36%, respectively.

Regarding `Cc1ccc(C(=O)NC(C)C)cc1-c1ccc(C(=O)NCC2CC2)cc1`, the inhibition in experiment [1] was 4.93%; in experiment [2] it was -2.88%; in experiment [3], 0.01%; in experiment [4], -5.71%; in experiment [5], 5.33%; in experiment [6] it was 1.2%. The inhibition in experiment [7] was 2.58%; in experiment [8], -3.16%; in experiment [9] it was 0.94%; in experiment [10] it was -0.23%; in experiment [11] it was 0.91%; in experiment [12] it was -3.59%. Besides, the inhibition was -1.19% in experiment [13]; -3.27% in experiment [14]; -3.34% in experiment [15]; -1.9% in experiment [16]; -4.51% in [17]; -4.15% in [18]. Moreover, the inhibition is -4.41% in [19] and -1.4% in experiment [20].

For the molecule `O=C(Nc1n[nH]c2nc(-c3ccco3)ccc12)C1CC1`, the inhibition in experiment [1] is -0.33%; in experiment [2] it was 1.81%; in [3], 0.82%; in experiment [4] it was 1.09%; in experiment [5] it was 3.83%; in experiment [6], -1.89%. The inhibition in [7] is 2.09%; in experiment [8], -1.01%; in [9], 2.62%; in experiment [10], 1.1%; in experiment [11], 1.67%; in experiment [12], 3.22%. Further, the inhibition in [13] was 7.96%; in experiment [14] it was 1.21%; in [15] it was 2.33%; in experiment [16], -3.11%; in experiment [17], 0.45%; in [18], 1.25%. The inhibition in experiment [19] was determined as 0.79%; in experiment [20], 1.08%.
